# Sampled rows, rich in hits. Any-hit rate of the full collection: about 22%.
# CYP2C9 inh: blockers of cytochrome P450 2C9 activity – biochemical, luminescence, ADME assay, primary screen | hit rate 20% among 96,000 | P11712 | CYP2C9 Supersomes, luciferin-H conversion | inhibition, % at 5 µM;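 active = blocking of liver enzyme CYP2C9 beyond about 50% at 5 µM, limit read from the data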
# Target sequence (P11712 whole entry, looked up): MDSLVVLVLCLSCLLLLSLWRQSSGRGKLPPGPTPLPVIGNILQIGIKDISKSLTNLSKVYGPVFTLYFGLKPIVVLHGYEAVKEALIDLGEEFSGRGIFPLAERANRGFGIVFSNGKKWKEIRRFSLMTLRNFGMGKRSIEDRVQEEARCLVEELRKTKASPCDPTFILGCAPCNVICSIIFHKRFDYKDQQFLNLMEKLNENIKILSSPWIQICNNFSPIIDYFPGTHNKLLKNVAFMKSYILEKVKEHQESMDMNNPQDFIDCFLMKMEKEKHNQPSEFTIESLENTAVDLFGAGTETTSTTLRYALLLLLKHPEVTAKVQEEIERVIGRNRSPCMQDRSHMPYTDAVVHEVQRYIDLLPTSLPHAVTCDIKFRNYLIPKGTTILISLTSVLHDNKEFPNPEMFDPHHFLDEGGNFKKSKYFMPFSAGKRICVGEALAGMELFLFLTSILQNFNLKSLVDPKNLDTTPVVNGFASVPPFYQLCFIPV
# CYP2C19 inh: blockers of cytochrome P450 2C19 activity – biochemical, luminescence, ADME assay, primary screen | AID 778, 2007 | hit rate 21% among 96,000 | CYP2C19 Supersomes, luciferin-H EGE luminescence, 30 min | P33261 | inhibition, % at 5 µM;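 active = CYP2C19 inhibition above a set limit at 5 µM in the primary screen, cut at about 50% in these data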
# Measles CPE: compounds protecting cells from measles virus cytopathic effect, primary screen, measles RdRp inhibitor project, single point, MLSMR library, absorbance; hit rate 1.5% among 140,000; AID 841, 2007; protection (pct of control), % at 4 µM; Measles virus-infected cells, CPE protection; in the data active = protection mostly above about 24%, no sharp cut-off; inactive = mostly below about 26%
# CYP2C19 act: human CYP2C19 activators, primary screen, biochemical, luminescence | Cytochrome P450 2C19 (Homo sapiens), P33261 | recombinant CYP2C19, luciferin-H EGE luminescence; stronger effect = higher value; 0 = fully inhibited enzyme, 1 = untreated enzyme | activation factor at 5 µM | 96,000 tested, under 10 active;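 active = activation factor of at least 2 at 5 µM in the primary screen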
# CYP2C9 activ: human CYP2C9 activators, primary screen, biochemical, luminescence; Cytochrome P450 2C9 (Homo sapiens), P11712; recombinant CYP2C9, luciferin-H conversion; stronger effect = higher value; factor 1 = untreated enzyme, 0 = blocked; activation factor at 5 µM; hit rate 1.4% among 96,000;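 active = activation factor of 2 or more for CYP2C9 at a 5 µM dose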
# Numbers stand for hits; 0 = inactive; - = not tested or not shown.
SMILES,CYP2C9 inh,CYP2C19 inh,Measles CPE,CYP2C19 act,CYP2C9 activ
CCn1c(-c2ccccc2O)n[nH]c1=S,0,0,0,0,0
CN(C)/C=C/C(=O)/C=C/c1cn(-c2ncc(C(F)(F)F)cc2Cl)c2ccccc12,0,0,0,0,0
CCOc1cccc(CNn2cnnc2)c1OCc1ccccc1,0,57,0,0,0
C/C=C/c1ccc(OCCCn2cncn2)c(OC)c1,50.1,89.0,0,0,0
CCC1c2ccc(C)n2CCN1C(=O)Nc1ccccc1C(=O)OC (stereo not drawn),59,86,0,0,0
COc1ccc2[nH]c(=O)c(CN(Cc3ccccc3)Cc3nnnn3CC3CCCO3)cc2c1 (stereo not drawn),0,72,0,0,0
COc1ccc(C(=O)Nc2nc(C)cc(C)n2)cc1[N+](=O)[O-],-,-,0,-,-
Cn1c(Cc2ccccc2)nnc1SCC(=O)c1ccc(Br)s1,70,75,0,0,0
c1ccc(COc2cccc(CNn3cnnc3)c2)cc1,0,50,0,0,0
COC(=O)c1cc2c(C)c(C)c3ccccn3c-2c1C(=O)OC,0,0,0,0,0
CCn1c(SCC(=O)NCc2cccs2)nc2c1c(=O)n(C)c(=O)n2C,0,0,0,0,0
COc1ccc2c(Cl)c(C(N)=O)sc2c1,0,0,0,0,0
O=C(NCc1ccccc1)c1ccccc1OCC(=O)N1CCCCC1,100,73,0,0,0
CN(C)c1ccc(S(=O)(=O)c2ccc(Cl)cc2)cc1,0,0,0,0,0
CC1CCN(C(=O)Cn2c(SCC(=O)Nc3nccs3)nc3ccccc32)CC1,79,81,0,0,0
Cc1nc(Oc2ccccc2)c2oc3ccccc3c2n1,0,57,0,0,0
O=S(=O)(NCCSc1nc2ccccc2o1)c1ccccc1,73,89,0,0,0
CC(C)CCn1cnc2c(NCc3ccccc3)ncnc21,0,0,0,0,0
S=c1[nH]cc(-c2ccccc2)n1-c1cccc(Cl)c1,-,-,0,-,-
Cc1ccc(-c2nnn(CC(=O)Nc3ccccc3N3CCOCC3)n2)cc1,79,0,0,0,0
N#Cc1c(NC(=O)CSc2ncn(-c3ccccc3)n2)sc2c1CCCC2,90,81,0,0,0
CC1=CC(c2ccccc2)n2nc(NS(=O)(=O)c3ccc(C)cc3)nc2N1 (stereo not drawn),0,0,0,0,0
CCCc1nc(N)c(C#N)c(-c2cccnc2)c1CC,0,60.6,0,0,0
CCCc1nc(NCC2CCCO2)c2nnn(Cc3ccccc3)c2n1 (stereo not drawn),-,-,0,-,-
Cc1ccc(C(=O)N/C(=C/c2ccco2)C(=O)OCN2C(=O)c3ccccc3C2=O)cc1,-,-,0,-,-
SMILES,CYP2C9 inh,CYP2C19 inh,Measles CPE,CYP2C19 act,CYP2C9 activ
CCOc1ccc(N(CC(=O)NCCSc2ccccn2)S(C)(=O)=O)cc1,0,0,0,0,0
COC(=O)c1c(-c2cccs2)csc1NC(=O)CN1CCOCC1,96,94,0,0,0
O=C(Cc1cnn(-c2ccccc2)c1)c1ccc(O)c(O)c1O,79,65,0,0,0
COC(=O)c1ccc(C(=O)OC)c(NC(=O)CCC(=O)O)c1,0,0,0,0,0
COc1ccc(CNC(=O)CN(Cc2ccc(Cl)cc2)S(=O)(=O)c2ccccc2)cc1,0,0,0,0,0
C=CCN1C(=O)C(C(C)CC)NC1=S (stereo not drawn),0,0,0,0,0
CC(=O)Nc1ccc(OCC(O)CN2CCN(c3cccc(Cl)c3)CC2)cc1 (stereo not drawn),55.7,0,0,0,0
CCOC(=O)Cc1c(C)nc2c(C#N)c[nH]n2c1=O,0,0,0,0,0
CCOC(=O)N1CCN(C(=O)c2cn(CC(C)C)c(=O)c3c2c2ccccc2n3C)CC1,0,0,0,0,0
CCc1nnc(NC(=O)Cn2nnc(-c3ccccc3F)n2)s1,66,0,0,0,0
CCOC(=O)c1ccc(NC(=O)CCOc2ccccc2)cc1,55,0,0,0,0
Cc1csc(C(C#N)C(=O)c2cc3ccccc3o2)n1 (stereo not drawn),60,0,0,0,0

# From PubChem BioAssay
